This is an account of results in PMC7819943, “Rice protein-binding microarrays: a tool to detect cis-acting elements near promoter regions in rice”.

Whole data set: some 35,000 sequences, median “fluorescence intensity (a.u.)” near 10,000, cut for the highest 2% near 52,000. The list comes from a sample in which the highest values are over-represented; it also holds similar and randomly drawn sequences.

This assay has as its target T1, OsWOX13 (Oryza sativa, UniProt Q5QMM3 1-267).
T1 sequence: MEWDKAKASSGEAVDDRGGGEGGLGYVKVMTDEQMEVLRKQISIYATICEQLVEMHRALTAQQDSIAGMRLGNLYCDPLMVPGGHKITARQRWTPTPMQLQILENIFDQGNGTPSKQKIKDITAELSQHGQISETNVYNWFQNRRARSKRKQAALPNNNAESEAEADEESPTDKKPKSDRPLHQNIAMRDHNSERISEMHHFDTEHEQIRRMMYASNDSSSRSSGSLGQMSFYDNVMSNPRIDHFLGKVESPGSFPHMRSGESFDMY
Nature of the assay: protein-binding microarray (RPBM); PBS, 2% BSA, 51.3 ng/ul salmon testes DNA, 50 uM zinc acetate, 200 nM TF, 25 C, 1 h; high values mean tight binding. The settings on record: protein: recombinant; tags: N-terminal polyhistidine and DsRed monomer fusion (pET32a); label: CyDye5-dUTP incorporated in the synthesized complementary strand; 3' TTTTT single-stranded linker to array surface; dsDNA, one strand shown. The method, boiled down:
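For the binding signal, per-feature fluorescence intensity was read in arbitrary units on an Axon 4000B scanner. Before scanning, a 2% BSA-blocked custom Agilent array made double-stranded with Cy5-dUTP was washed after 1 h at 25 °C with 200 nM protein and 50 µM zinc acetate. The proteins were Ni–NTA-purified transcription factors with N-terminal polyhistidine and DsRed fusions, expressed in E. coli BL21-CodonPlus.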
In the case of “AGTCAGCTGATTTAAATATAAACAGGGGTAAGAATTTAAGCGGAGTCACCTAGTGCAG”, the binding signal was 15000 fluorescence intensity (a.u.).

With “ATTGAATAATCAAAATTTCAATCTTTGATCGATGAGGTATCGGAGTCACCTAGTGCAG”, the binding signal was 12100 fluorescence intensity (a.u.).

With “TTCTAATTAATCACGCGTTAATGGACCGCTCCGTTTTCCGCGGAGTCACCTAGTGCAG”, the binding signal is 42300 fluorescence intensity (a.u.).

Take “ATTTAATGTACAATCATGCTTTTCCGTACTAAATTTTGTTCGGAGTCACCTAGTGCAG”: the binding signal is 14800 fluorescence intensity (a.u.).

“CGTAATTAGTAGGTTGATTACTATTTGCTAATCATAAGTGCGGAGTCACCTAGTGCAG”: the binding signal is 65200 fluorescence intensity (a.u.).

Regarding “GAGGGAGTACTAATTATTTAATTTGATGATTATAATACTTCGGAGTCACCTAGTGCAG”, the binding signal is 17900 fluorescence intensity (a.u.).

“CACTCTTGCATTTCTTTGATTGCAAATTTCCAAGGCAGAACGGAGTCACCTAGTGCAG”: the binding signal was 5250 fluorescence intensity (a.u.).

In the case of “ACTGATTTGTTTTATTGTTTTGATTTTAATCCTCTCAATTCGGAGTCACCTAGTGCAG”, the binding signal is 38800 fluorescence intensity (a.u.).

“CTCAAAATTTAAATTTAAGGTTAAAAGTTAAAATTTTACGCGGAGTCACCTAGTGCAG”: the binding signal is 21200 fluorescence intensity (a.u.).

Take “TGGGCAGCAGCTTGATTTGATTGCTTCATTTATCAAGTTGCGGAGTCACCTAGTGCAG”: the binding signal was 13600 fluorescence intensity (a.u.).

For the sequence “ATAAATTAATCCAGGCGTGATCTCCCGGCGCCCGCACGCGCGGAGTCACCTAGTGCAG”, the binding signal was 7300 fluorescence intensity (a.u.).

With “TAAATTGATCAAATTGCCATTTGGAGTGCAGTGACGGGCTCGGAGTCACCTAGTGCAG”, the binding signal was 54900 fluorescence intensity (a.u.).

On to “AACAGTTCTGCTGAACCTCTTTTGCCTGCCCAAATCAAAACGGAGTCACCTAGTGCAG”, for which the binding signal is 7650 fluorescence intensity (a.u.).

For the sequence “CATATTGACAGCTTTGTAATTGCATTTGACAGGTTCAACCCGGAGTCACCTAGTGCAG”, the binding signal is 60500 fluorescence intensity (a.u.).

For “CATTGAATGTTTGGACACTAATTATAAATATTAAACGTAGCGGAGTCACCTAGTGCAG”, the binding signal was 9090 fluorescence intensity (a.u.).

“CCCTTGTTTCTGTTTTGATTGCAACCTAAGAGACTCTTGACGGAGTCACCTAGTGCAG”: the binding signal is 6270 fluorescence intensity (a.u.).

“TAAGTAATTATTTATTCTTTTCATATCATTTGATTCATTGCGGAGTCACCTAGTGCAG”: the binding signal is 15400 fluorescence intensity (a.u.).

For “AATTGATTTATTTTGAAACAGAGAGAATACAGTTTATTTACGGAGTCACCTAGTGCAG”, the binding signal is 32400 fluorescence intensity (a.u.).

In the case of “TAATAATTTGGGGAGCTTAATTGCTATCCAGTGATATATACGGAGTCACCTAGTGCAG”, the binding signal is 11100 fluorescence intensity (a.u.).

On to “GGTGATTTGATTCAAATTCAATCCGATCCTTTGTTGGTTTCGGAGTCACCTAGTGCAG”, for which the binding signal is 53400 fluorescence intensity (a.u.).

“TTTAATTTACAGTTAAATTAACTTAATCTGTAAAAGGGATCGGAGTCACCTAGTGCAG”: the binding signal is 57500 fluorescence intensity (a.u.).

Regarding “TAAAATTAGTCAAACTTAAAGCAGTTTGATTTTGACTAAACGGAGTCACCTAGTGCAG”, the binding signal was 3740 fluorescence intensity (a.u.).

On to “GGGATTGGTTGAGAAAATAAAACAGATATATAAGTTTATCCGGAGTCACCTAGTGCAG”, for which the binding signal is 3160 fluorescence intensity (a.u.).

As for “CTCCTAATTTAGTCACTTATGGAGCTCTGATAGCTGGATGCGGAGTCACCTAGTGCAG”, the binding signal was 14200 fluorescence intensity (a.u.).

For the sequence “CTAAATTTGTAATTGTAATGTACTACTTTAATCCTTCGTACGGAGTCACCTAGTGCAG”, the binding signal was 53100 fluorescence intensity (a.u.).

“TTGGAAGTTTGATTGAAATTGGAACGATGTGACGGGAAAGCGGAGTCACCTAGTGCAG”: the binding signal is 23300 fluorescence intensity (a.u.).

For “GATTAATTAGACTTAATAAATTTGTCTCACGGTTTACGGACGGAGTCACCTAGTGCAG”, the binding signal was 40500 fluorescence intensity (a.u.).

Turning to “CAGTTTAATTGCTCCTCGGATGGATCTGGTATAGTTCTGCCGGAGTCACCTAGTGCAG”, the binding signal is 20700 fluorescence intensity (a.u.).

Regarding “CCTTAATTAATTAATTTCTAGATCTCAAGAGGGCAACAGACGGAGTCACCTAGTGCAG”, the binding signal was 57200 fluorescence intensity (a.u.).

Turning to “AAGTGATTGCCCTGGCTCAGAGTTGAGTAAACAATCAGGCCGGAGTCACCTAGTGCAG”, the binding signal is 19900 fluorescence intensity (a.u.).

For the sequence “TTTATATTATTTGTCAATCTTATTGTCAACTTATTAATCACGGAGTCACCTAGTGCAG”, the binding signal is 5140 fluorescence intensity (a.u.).

Take “ATAGCTATATCAATCTAGAATTGGATTAGATATATCTCGACGGAGTCACCTAGTGCAG”: the binding signal was 6040 fluorescence intensity (a.u.).

In the case of “GATAGATAGATAGATACATACACACAAACATAAGTAGCTACGGAGTCACCTAGTGCAG”, the binding signal is 19100 fluorescence intensity (a.u.).

“CTGATTGAAATTGAAAGTTTGATTGAAATTGAAACGATGCCGGAGTCACCTAGTGCAG”: the binding signal is 65300 fluorescence intensity (a.u.).

Consider “GCCTGATTAATTGATTAATTCTCCAGCTGCATCACATTGACGGAGTCACCTAGTGCAG”, for which the binding signal is 63700 fluorescence intensity (a.u.).

For “ATGGCTAATTATGGACTAATTAGACTCAAAAGATTCGTTTCGGAGTCACCTAGTGCAG”, the binding signal was 19800 fluorescence intensity (a.u.).

Consider “ATTGATAATTAGTTCACCGAAGTAGTAGGGCGCGACACGCCGGAGTCACCTAGTGCAG”, for which the binding signal is 15900 fluorescence intensity (a.u.).

As for “GATGGACCAATTTGATTGTTGTTGGATTCTACGATGCATGCGGAGTCACCTAGTGCAG”, the binding signal was 9950 fluorescence intensity (a.u.).

“TGATTGTACGTATTCTGATTGATTGCTTATCGATATCTCACGGAGTCACCTAGTGCAG”: the binding signal was 26100 fluorescence intensity (a.u.).

In the case of “AGCTGTTCCAATTATGAACTCACTAACTTTACATAGAGGTCGGAGTCACCTAGTGCAG”, the binding signal was 3650 fluorescence intensity (a.u.).

Take “ACTTTCTGTCAATTAGCCATTAGGTCAGTAGCCCAAAGTCCGGAGTCACCTAGTGCAG”: the binding signal is 24300 fluorescence intensity (a.u.).

As to “TTCTGAATGTGATTGAATTAATTGGACTTGCGTTGACCTTCGGAGTCACCTAGTGCAG”, the binding signal was 59500 fluorescence intensity (a.u.).

For the sequence “CCTTGATGATTGAACCAGTCAGCCCCAACATCTCTATAAACGGAGTCACCTAGTGCAG”, the binding signal is 25800 fluorescence intensity (a.u.).

Consider “TTAATTAATAATATGTTAATGATTTTCTCATCTTACCTTACGGAGTCACCTAGTGCAG”, for which the binding signal was 13400 fluorescence intensity (a.u.).

Take “CGTACCAGCTGATTGATGGTGTCACTCACCAAATGTTCTTCGGAGTCACCTAGTGCAG”: the binding signal was 34300 fluorescence intensity (a.u.).

Turning to “ACATGTTTTATCAATTAGTAGTATGGGCATATTACTAGTGCGGAGTCACCTAGTGCAG”, the binding signal was 17800 fluorescence intensity (a.u.).
